Assay [1] in a line: optical density shifts of acrAB sulA E. coli – strain DRC41, OD650, 48 h, E. coli filamentation inducer project, primary screen (AID 1152).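 Note: E. coli MC1000 strain DRC41 lacking acrAB efflux pump and sulA.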 The conditions noted are these: higher = more signal, called active from +8 up or from −8 down.
Assay [2] is described as follows: probe aLefty1 binding on compound microarray – biochemical, small-molecule microarray, 635/667 nm fluorescence, primary screen (AID 1153).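 Note: score merges spot fluorescence with signal-to-noise ratio from the scanned slide images.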 Conditions: higher = more signal.
The nature of assay [3]: plasmodial surface anion channel blockers, osmotic lysis – cell-based, P. falciparum Indochina, OD700, 1 h, primary screen (AID 1154). Conditions: P. falciparum Indochina infected RBC osmotic lysis, higher = more signal, called active from +8 up or from −8 down.
Assay [4] in a line: plasmodial surface anion channel blockers, osmotic lysis – cell-based, P. falciparum Indochina, OD700, 2 h, primary screen (AID 1155).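 Note: lysis reports solute entry through the parasite surface anion channel PSAC.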 Conditions: P. falciparum Indochina infected erythrocytes, higher = more signal, called active from +8 up or from −8 down.
The nature of assay [5]: changes in parasitized red cell lysis, either direction – P. falciparum Indochina, OD700, 3 h, PSAC antagonist project, primary screen (AID 1156). Conditions: P. falciparum-infected erythrocytes, osmotic lysis, higher = more signal, called active from +8 up or from −8 down.
Assay [6] in a line: plasmodial surface anion channel blockers, osmotic lysis – cell-based, P. falciparum Indochina, OD700, 18 h, primary screen (AID 1157). The conditions noted are these: P. falciparum Indochina infected erythrocytes, osmotic lysis OD700, 18 h; higher = more signal, called active from +8 up or from −8 down.
A short description of assay [7]: S6 kinase pathway phospho-S6 level changes – cell-based, A549, cytoblot, luminescence, serum-stimulated, primary screen (AID 1158).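 Note: serum-stimulated A549 lung adenocarcinoma cells; signal is phosphorylated S6 detected by cytoblot immunostaining with HRP secondary.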 Conditions: 5 h, higher = more signal.
The target in assay [8] is NADPH oxidase 2 (Homo sapiens) (UniProt P04839). The assay can be described thus: compounds shifting NOX2 Amplex Red fluorescence – cell-based, HEK293-NOX2, PMA-stimulated, NOX inhibitor project, primary screen (AID 1159). Note: test concentration not given here. Conditions: 45 min, higher = more signal, called active from +8 up or from −8 down.
Assay [9] addresses NADPH oxidase 4 (Homo sapiens) (UniProt Q9NPH5). As to the kind of experiment: compounds shifting NOX4 Amplex Red fluorescence – cell-based, HEK293-NOX4, tetracycline-induced, NOX inhibitor project, primary screen (AID 1160). Conditions: HEK293-NOX4, Amplex Red H2O2 fluorescence, 45 min; higher = more signal, called active from +8 up or from −8 down.
The target of assay [10] is NADPH oxidase 5 (Homo sapiens) (UniProt Q96PH1). The assay can be described thus: compounds shifting NOX5 Amplex Red fluorescence – cell-based, HEK293-NOX5, NOX inhibitor project, primary screen (AID 1161). The conditions noted are these: HEK293-NOX5, ionomycin, 45 min, higher = more signal.
Assay [11] is described as follows: compound effects on lung adenocarcinoma cell viability – A549, calcein-AM fluorescence, 48 h, basal, profiling panel (AID 1162). Note: test concentration not given here. Conditions: higher = more signal.
The nature of assay [12]: compound effects on differentiated 3T3-L1 adipocyte viability – cell-based, 3T3-L1 adipocytes, calcein-AM fluorescence, 48 h, basal, profiling panel (AID 1163). Note: test concentration not given here. The conditions noted are these: 3T3-L1 adipocytes viability, higher = more signal.
Assay [13] can be described thus: compound effects on hepatocellular carcinoma cell viability – HepG2, calcein-AM fluorescence, 48 h, basal, profiling panel (AID 1164). Note: test concentration not given here. Conditions: higher = more signal.
The nature of assay [14]: compound effects on multiple myeloma cell viability – MM1S, calcein-AM fluorescence, 48 h, basal, profiling panel (AID 1165). Note: test concentration not given here. Conditions: higher = more signal.
A short description of assay [15]: calcein-AM signal in unstimulated myeloma cells – cell-based, calcein-AM fluorescence, 48 h, PK04 Diversity Set, profiling panel (AID 1166).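 Note: cells grown under basal conditions without added stimulus; test concentration not given here.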 The conditions noted are these: RPMI8226 myeloma viability, higher = more signal.
The nature of assay [16]: JC-1 mitochondrial signal, unstimulated HepG2 cells – cell-based, JC-1 fluorescence, 24 h, 100 nL compound, profiling panel (AID 1167). Note: test concentration not given here. Conditions: HepG2 mitochondrial potential, higher = more signal.
A short description of assay [17]: JC-1 mitochondrial signal, unstimulated adipocytes – cell-based, JC-1 fluorescence, 3T3-L1 adipocytes, 24 h, 100 nL compound, profiling panel (AID 1168). Note: test concentration not given here. The conditions noted are these: JC-1 mitochondrial fluorescence, higher = more signal, called active from +8 up or from −8 down.
A short description of assay [18]: JC-1 mitochondrial signal, unstimulated myeloma cells – cell-based, JC-1 fluorescence, RPMI8226, 24 h, 100 nL compound, profiling panel (AID 1169). Note: test concentration not given here. Conditions: JC-1 mitochondrial potential fluorescence, higher = more signal.
A short description of assay [19]: JC-1 mitochondrial signal, unstimulated MM1S myeloma – cell-based, JC-1 fluorescence, 24 h, 100 nL compound, profiling panel (AID 1170). Note: test concentration not given here. The conditions noted are these: MM1S mitochondrial potential, higher = more signal.
Assay [20] in a line: resazurin metabolic signal in A549 cells – cell-based, resazurin fluorescence, 24 h, PK04 Diversity Set, profiling panel (AID 1171). Note: test concentration not given here. Conditions: A549 viability, higher = more signal, called active from +8 up or from −8 down.

Active and inactive are the calls of the source.

Sequence of NADPH oxidase 5 (Homo sapiens) (Q96PH1 whole entry, looked up): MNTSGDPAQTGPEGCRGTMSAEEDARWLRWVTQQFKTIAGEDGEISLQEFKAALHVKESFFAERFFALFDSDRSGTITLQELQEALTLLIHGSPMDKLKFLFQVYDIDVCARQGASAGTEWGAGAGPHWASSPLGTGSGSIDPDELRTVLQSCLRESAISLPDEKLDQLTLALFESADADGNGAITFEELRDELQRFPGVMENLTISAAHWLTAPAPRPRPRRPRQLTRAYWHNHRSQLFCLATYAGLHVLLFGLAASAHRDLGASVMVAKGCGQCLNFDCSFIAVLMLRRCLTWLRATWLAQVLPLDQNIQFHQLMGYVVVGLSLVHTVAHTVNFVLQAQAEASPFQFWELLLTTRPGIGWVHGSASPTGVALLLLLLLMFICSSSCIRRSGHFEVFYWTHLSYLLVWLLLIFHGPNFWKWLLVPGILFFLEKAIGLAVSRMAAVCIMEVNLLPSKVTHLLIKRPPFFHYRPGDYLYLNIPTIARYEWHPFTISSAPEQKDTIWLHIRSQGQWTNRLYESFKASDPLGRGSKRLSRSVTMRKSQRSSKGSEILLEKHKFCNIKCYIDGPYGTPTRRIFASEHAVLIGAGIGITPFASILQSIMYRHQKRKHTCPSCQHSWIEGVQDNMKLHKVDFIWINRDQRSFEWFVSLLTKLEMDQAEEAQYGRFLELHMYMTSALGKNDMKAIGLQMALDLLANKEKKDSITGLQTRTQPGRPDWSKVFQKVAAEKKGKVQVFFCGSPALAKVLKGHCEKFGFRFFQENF
Sequence of NADPH oxidase 4 (Homo sapiens) (Q9NPH5 whole entry, looked up): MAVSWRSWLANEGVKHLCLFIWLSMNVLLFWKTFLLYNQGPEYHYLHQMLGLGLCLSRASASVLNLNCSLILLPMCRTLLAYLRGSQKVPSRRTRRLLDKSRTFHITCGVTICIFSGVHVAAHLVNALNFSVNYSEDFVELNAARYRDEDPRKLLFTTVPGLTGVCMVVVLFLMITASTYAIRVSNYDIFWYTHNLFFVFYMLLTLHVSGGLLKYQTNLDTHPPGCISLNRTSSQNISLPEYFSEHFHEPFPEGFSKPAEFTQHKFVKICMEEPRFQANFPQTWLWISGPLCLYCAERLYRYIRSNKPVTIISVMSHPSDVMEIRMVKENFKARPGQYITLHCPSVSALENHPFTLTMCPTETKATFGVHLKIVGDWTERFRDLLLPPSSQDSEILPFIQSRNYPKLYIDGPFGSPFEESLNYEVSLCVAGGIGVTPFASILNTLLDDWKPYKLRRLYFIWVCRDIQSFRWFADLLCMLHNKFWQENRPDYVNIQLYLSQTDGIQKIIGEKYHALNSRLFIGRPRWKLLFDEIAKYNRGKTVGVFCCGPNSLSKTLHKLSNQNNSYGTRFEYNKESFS
Sequence of NADPH oxidase 2 (Homo sapiens) (P04839 whole entry, looked up): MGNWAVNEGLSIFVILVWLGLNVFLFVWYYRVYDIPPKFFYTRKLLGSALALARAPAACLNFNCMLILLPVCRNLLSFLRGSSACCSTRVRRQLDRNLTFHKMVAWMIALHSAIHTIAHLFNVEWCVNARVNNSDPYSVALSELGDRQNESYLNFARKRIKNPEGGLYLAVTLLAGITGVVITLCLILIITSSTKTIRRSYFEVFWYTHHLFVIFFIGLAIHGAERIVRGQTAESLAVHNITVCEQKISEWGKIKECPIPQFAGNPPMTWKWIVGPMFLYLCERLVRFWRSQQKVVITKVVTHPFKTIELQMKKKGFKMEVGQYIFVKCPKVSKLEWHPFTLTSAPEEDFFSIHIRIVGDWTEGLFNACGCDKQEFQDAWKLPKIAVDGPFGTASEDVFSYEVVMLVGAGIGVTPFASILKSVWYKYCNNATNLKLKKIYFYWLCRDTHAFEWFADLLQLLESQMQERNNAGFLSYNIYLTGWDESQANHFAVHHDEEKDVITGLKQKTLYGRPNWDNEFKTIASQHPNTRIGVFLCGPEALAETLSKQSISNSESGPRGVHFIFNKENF

For `CCCC=C(CCC)[C@@H](NC(=O)c1ccc(C(F)(F)F)cc1)c1ccccc1`, the z-score in [1] is -1.25 (inactive); in assay [3], 0.666 (inactive); in assay [4] it was -0.96 (inactive); in assay [5] it was 0.394 (inactive); in [6], -1.05 (inactive); in assay [7], 1.47. The z-score in assay [8] is -3.96 (inactive); in [9] it was -3.71 (inactive); in assay [10], -3.65; in [11] it was -0.842; in assay [12], 0.0679; in assay [13], -1.59. The z-score was -2.51 in assay [14]; -2.58 in assay [15]; -2.98 in assay [16]; -0.208 (inactive) in [17]; -0.601 in assay [18]; -1.13 in [19]. Besides, the z-score in [20] was -0.396 (inactive). This compound had a composite z-score in assay [2] of 0.718.

As for `C=CCC(OC(C)=O)[C@@H]1[C@@H](N(Cc2cc3ccccc3o2)C(=O)Cc2ccc(F)cc2)c2cc(OCCCO)ccc2N1C(=O)c1ccc(-c2ccccc2)cc1` (stereo not given in full), the z-score in [1] is 1.66 (inactive); in assay [3], -0.171 (inactive); in assay [4], 0.229 (inactive); in assay [5], -0.454 (inactive); in assay [6] it was 0.0413 (inactive); in [7], 0.437. Further, the z-score in assay [8] was 0.578 (inactive); in assay [9] it was 0.684 (inactive); in assay [10], 0.314; in assay [11], 1.79; in [12] it was 0.0893; in assay [13] it was 1.01. Also, the z-score in assay [14] is 0.661; in [15], 0.708; in assay [16], 2.84; in assay [17] it was 0.756 (inactive); in assay [18], 0.602; in assay [19], 0.0416. Also, in assay [20], the z-score was 1.18 (inactive). The composite z-score in assay [2] is 0.0091.

Regarding `O=C1c2ccccc2[C@](Cc2ccccc2I)(C(=O)NCC(F)(F)F)[C@H](c2ccc(CO)cc2)N1Cc1ccccc1C(F)(F)F`, the z-score in assay [1] is 1.37 (inactive); in assay [3], 2.78 (inactive); in assay [4] it was 0.55 (inactive); in [5] it was 0.564 (inactive); in [6], 0.449 (inactive); in [7], 0.179. Further, the z-score was 1.27 (inactive) in assay [8]; 0.605 (inactive) in assay [9]; 2.32 in assay [10]; 0.187 in assay [11]; 1.31 in assay [12]; -0.529 in assay [13]. For the same compound, the z-score in assay [14] was -2.72; in assay [15], -2.27; in [16] it was 0.535; in assay [17] it was -0.225 (inactive); in assay [18], -0.248; in assay [19], 0.415. For the same compound, the z-score in assay [20] was 1.32 (inactive). In [2], this compound registered a composite z-score of -0.597.

With `COc1cccc([C@@H]2[C@@H](C)CC[C@H]3C(=O)N4[C@H](c5cccc(OC)c5)[C@@H](C)CC[C@H]4C(=O)N23)c1`, the z-score is -0.0799 (inactive) in assay [1]; -0.0074 (inactive) in [3]; -0.69 (inactive) in assay [4]; -1.21 (inactive) in [5]; -0.987 (inactive) in [6]; 3.15 in [7]. Besides, the z-score in assay [8] is 0.181 (inactive); in [9] it was 0.349 (inactive); in assay [10], 0.796; in assay [11], 2.04; in [12], 0.512; in [13], 0.761. Further, the z-score in assay [14] was 0.656; in [15] it was 1.34; in assay [16], 1.51; in assay [17], 0.891 (inactive); in assay [18] it was -0.395; in assay [19] it was 1.13. Also, in assay [20], the z-score was 1.51 (inactive). In [2], this compound showed a composite z-score of -0.234.

The values above are taken from PubChem BioAssay.
